Results published in PubChem BioAssay (NCATS).
Several values for one entry are separate records, joined by “and”; a condition that tells them apart may be missing. Identical values can stand only once. Inconclusive results are not listed. Activity calls are given as the source filed them. Calls come from the whole dose curve; as a rule, active = well fitted inhibition curve with a large enough effect; inconclusive = small, poorly fitted or top-dose-only effect; inactive = no such curve, though single readings can be large or run the other way.

Biological target: Cytochrome P450 3A4 (Homo sapiens) (UniProt P08684)
Sequence (P08684 whole entry, looked up): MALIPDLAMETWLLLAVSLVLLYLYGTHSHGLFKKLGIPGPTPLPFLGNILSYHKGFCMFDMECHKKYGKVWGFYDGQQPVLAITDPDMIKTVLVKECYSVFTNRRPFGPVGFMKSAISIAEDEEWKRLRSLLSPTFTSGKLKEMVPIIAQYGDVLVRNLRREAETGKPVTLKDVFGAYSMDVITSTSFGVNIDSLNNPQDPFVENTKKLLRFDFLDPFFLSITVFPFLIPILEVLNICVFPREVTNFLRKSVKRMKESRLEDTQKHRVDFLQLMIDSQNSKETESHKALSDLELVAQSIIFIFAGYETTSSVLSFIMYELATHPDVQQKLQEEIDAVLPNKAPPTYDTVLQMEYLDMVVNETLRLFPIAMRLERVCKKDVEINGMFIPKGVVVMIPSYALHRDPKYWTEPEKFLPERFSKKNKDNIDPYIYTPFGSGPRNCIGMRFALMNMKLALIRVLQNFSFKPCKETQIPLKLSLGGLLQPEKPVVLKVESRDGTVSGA
Experiment: qHTS Assay for Inhibitors and Substrates of Cytochrome P450 3A4 (AID 884); note: nearly all actives have a fitted effect of over 50% in size
Conditions: recombinant CYP3A4, Luciferin-PPXE luminescence; series mostly up to 57.1 µM
Procedure, shortened: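 Luminescent readout of luciferin produced by CYP3A4 (20 nM) dealkylation of Luciferin-PPXE, 25 uM (its KM). NADPH-driven reaction ran 60 min at RT after 10 min compound preincubation; data scaled to 57 uM ketoconazole as 100% inhibition.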
Potency is the fitted concentration of half-maximal effect.

Potency, active:
COC(=O)c1cccc(C23CC4(C2)[C@H](CN(CC2CCCCC2)[C@@H]4c2ccccc2)C3c2ccc(Cl)nc2)c1 (stereo not given in full) 15.8 µM
CCC1=C2CC[C@H]3C(=O)NC(=O)[C@H]3[C@H]2[C@@]2(Cc3ccccc3)C(=NCC3CC3)OC(=O)N2C1=O 15.8 µM
CCC1=C(OC(=O)N(CC)CC)N2C(=O)OC(=NCC(=O)OC)[C@]2(Cc2ccccc2)[C@H]2C1=CC[C@H]1C(=O)N(C)C(=O)[C@H]12 10 µM
CCC1=C(OC(=O)N(CC)CC)N2C(=O)OC(=NCCOC)[C@]2(Cc2ccccc2)[C@H]2C1=CC[C@H]1C(=O)N(CC)C(=O)[C@H]12 5.01 µM
COc1cccc([C@@H]2Oc3ccc(OC)cc3/C(=N/O[C@@H](C)CN3CCCc4nc(C)c(C)cc43)[C@@H]2O)c1 3.16 µM
CCC1=C(OC(=O)N(CC)CC)N2C(=O)OC(=NCCc3c[nH]c4ccccc34)[C@]2(Cc2ccccc2)[C@H]2C1=CC[C@H]1C(=O)N(c3ccccc3)C(=O)[C@H]12 6.31 µM
CCC1=C2CC[C@H]3C(=O)N(c4ccccc4)C(=O)[C@H]3[C@H]2[C@@]2(Cc3ccccc3)C(=NCc3ccccc3)OC(=O)N2C1=O 5.01 µM
O=C1C[C@@H](O)[C@@H](O)[C@H]2[C@@H]3C(=O)N(Cc4ccc5c(c4)OCO5)C(=O)[C@@H]3CC[C@H]12 3.98 µM
CO[C@H]1COC(=O)[C@H](C)NC(=O)C/C=C\[C@@H](C)[C@@H](NS(=O)(=O)c2ccc(C)cc2)COC(=O)C/C=C\[C@@H]1C 3.98 µM
CCC1=C(OC(=O)N(CC)CC)N2C(=O)OC(=NCCc3c[nH]c4ccccc34)[C@]2(C)[C@H]2C1=CC[C@H]1C(=O)N(C)C(=O)[C@H]12 1.26 µM
C/C(CCN1CCCCc2nc(C)c(C)cc21)=N\O[C@@H](C)c1cn([C@H](CO)Cc2ccccc2)nn1 3.98 µM and 5.01 µM
CCC1=C2CC[C@H]3C(=O)N(C)C(=O)[C@H]3[C@H]2[C@@]2(Cc3ccccc3)C(=NCCOC)OC(=O)N2C1=O 10 µM
CCC1=C2CC[C@H]3C(=O)N(CC(=O)OC)C(=O)[C@H]3[C@H]2[C@@]2(Cc3ccccc3)C(=NCCOC)OC(=O)N2C1=O 12.6 µM
CCC1=C2CC[C@H]3C(=O)N(C)C(=O)[C@H]3[C@H]2[C@@]2(Cc3ccccc3)C(=NCCc3c[nH]c4ccccc34)OC(=O)N2C1=O 1.26 µM
CCC1=C2CC[C@H]3C(=O)N(CC)C(=O)[C@H]3[C@H]2[C@@]2(Cc3ccccc3)C(=NCCOC)OC(=O)N2C1=O 10 µM
CCC1=C(OC(=O)N(CC)CC)N2C(=O)OC(=NCC3CC3)[C@]2(Cc2ccccc2)[C@H]2C1=CC[C@H]1C(=O)N(C)C(=O)[C@H]12 3.98 µM
COC(=O)[C@@H]1C[C@@H]2CC[C@@H](O)C[C@@H]2N1Cc1ccc(-c2ccccc2)cc1 20 µM
COC(=O)C/C=C\[C@@H](C)[C@@H](/C=N\OCC[C@H]1C=C[C@H](OC(C)=O)[C@@H](COC(C)=O)O1)NS(=O)(=O)c1ccc(C)cc1 3.98 µM
CC(=O)OCC1OC(c2ccc3c(c2)OCO3)C=CC1OC(C)=O (stereo not given) 3.98 µM
Cc1ccc(S(=O)(=O)N[C@@H]2COC(=O)C/C=C\[C@H](C)COC(=O)N[C@@H](C)C(=O)C/C=C\[C@H]2C)cc1 3.16 µM
CCN1C(=O)[C@@H]2[C@H](C1=O)[C@@H]1C[C@H]3C(=O)N(CC)C(=O)[C@H]3[C@@H]3C1=C(C(=O)N1C(=O)O/C(=N\CC4CC4)[C@]31C)[C@@H]2C 15.8 µM
C=CC[C@@H]1C=C[C@H](O/N=C(\C)CCN2CCCCc3nc(C)c(C)cc32)[C@H](CO)O1 3.98 µM
COc1cccc([C@H]2Oc3ccc(OC)cc3/C(=N\OC[C@@H](O)[C@@H]3O[C@@H]4OC(C)(C)O[C@@H]4[C@H]3O)[C@@H]2O)c1 3.98 µM
N#Cc1ccc(C23CC4(C2)[C@H](CN(Cc2cccnc2)[C@@H]4c2ccccc2)C3c2ccccc2)cc1 (stereo not given in full) 3.98 µM
Cc1ccc(S(=O)(=O)N[C@H]2COC(=O)CC=C[C@@H](C)[C@H]3C=C[C@H](O)[C@@H](COC(=O)CC=C[C@H]2C)O3)cc1 3.16 µM
CO[C@H]1COC(=O)C/C=C\[C@H](C)[C@@H](NS(=O)(=O)c2ccc(C)cc2)COC(=O)CCC[C@@H]1C 3.98 µM
CCCNC(=O)OC[C@@H]1O[C@H](CCO/N=C\C[C@H]2C=C[C@H](OC(C)=O)[C@@H](COC(C)=O)O2)C=C[C@@H]1Oc1ccc(OC)cc1 3.98 µM
C=C1C(=O)OC2C[C@@]3(C)CCCC(=C)[C@@H]3CC12 (stereo not given in full) 10 µM
Cc1c(C(=O)NC2CCCCC2)sc2nc3ccc(N)cc3n12 1.58 µM
COC(=O)c1cccc(C23CC4(C2)[C@H](CN(Cc2cccnc2)[C@@H]4c2ccccc2)C3c2ccccc2)c1 (stereo not given in full) 1.58 µM
COC(=O)NC(c1ccco1)C(C(C)=O)C(=O)OC (stereo not given) 3.16 µM
COC(=O)c1ccc(C(NC(=O)OCc2ccccc2)/C(C)=C/[C@@H](C)C(=O)NCCN2CCOCC2)cc1 (stereo not given in full) 3.16 µM
O=C1C=C(NCCO)C(=O)c2cnccc21 7.94 µM
CCC1=C2CC[C@H]3C(=O)N(CC)C(=O)[C@H]3[C@H]2[C@@]2(C)C(=O)N(CC(=O)OC)C(=O)N2C1=O 7.94 µM
O=C(N/N=C1/C[C@@H](O)[C@@H](O)[C@@H]2[C@@H]3C(=O)N(Cc4ccc5c(c4)OCO5)C(=O)[C@H]3CC[C@@H]12)OCc1ccccc1 1.26 µM
N#Cc1ccc(C23CC4(C2)[C@H](CN(Cc2cccnc2)[C@@H]4c2ccccc2)C3c2ccc(C(F)(F)F)cc2)cc1 (stereo not given in full) 6.31 µM
C/C(CCC(=O)OC[C@@H]1O[C@H](C#Cc2ccccc2)C=C[C@@H]1Oc1ccc(C)cc1)=N/O[C@@H](C)CN1CCCCc2nc(C)c(C)cc21 3.16 µM
CC1(C(=O)NCCc2c[nH]c3ccccc23)C=CCN1C(=O)c1ccccc1 (stereo not given) 10 µM
C/C(CCC(=O)OC[C@@H]1O[C@H](C#Cc2ccccc2)C=C[C@@H]1Oc1ccc(C)cc1)=N/OC[C@@H](O)COCc1ccco1 3.16 µM
CCN1C(=O)[C@H]2[C@H]3[C@H](O)[C@H](O)C/C(=N/O[C@@H](C)c4cc(-c5c(C)cc(C)cc5C)no4)[C@@H]3CC[C@@H]2C1=O 3.98 µM
